This passage reports binding signal results from article PMC7862700, “An all-to-all approach to the identification of sequence-specific readers for epigenetic DNA modifications on cytosine”.

Experiment in all cases: DAPPL (digital affinity profiling via proximity ligation, sequencing); 10 mM Tris-HCl pH 7.5, 50 mM NaCl, 1 mM DTT, 4% glycerol, room temperature, 30 min; GST-TFs on glutathione beads, 16-mer random dsDNA library, 0.1% formaldehyde crosslink after washing; high values mean tight binding
Common to all, as to conditions: protein: recombinant; tags: N-terminal GST; dsDNA, one strand shown

The target in one test is T1, ELK1 (Homo sapiens, UniProt P19419 1-428).
T1 sequence: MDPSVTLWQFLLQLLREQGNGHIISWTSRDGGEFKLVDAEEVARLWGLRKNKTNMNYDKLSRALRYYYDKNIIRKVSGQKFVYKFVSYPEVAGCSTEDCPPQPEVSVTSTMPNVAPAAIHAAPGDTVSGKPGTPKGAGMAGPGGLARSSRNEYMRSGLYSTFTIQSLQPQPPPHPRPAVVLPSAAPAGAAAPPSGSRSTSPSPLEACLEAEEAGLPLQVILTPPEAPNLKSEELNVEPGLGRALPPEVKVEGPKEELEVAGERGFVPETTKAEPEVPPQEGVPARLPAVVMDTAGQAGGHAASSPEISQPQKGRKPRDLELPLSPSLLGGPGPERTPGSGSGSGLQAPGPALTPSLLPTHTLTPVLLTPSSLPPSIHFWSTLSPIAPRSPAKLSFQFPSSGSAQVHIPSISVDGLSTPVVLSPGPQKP
The procedure, abridged: (§1)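 Binding signal is given per hexamer as its read frequency for a factor divided by its frequency in the tag-only sample. GST-fused human transcription factors were expressed in yeast, captured on glutathione beads, barcoded with DNA and pooled with that sample, then incubated with 200 nmole of a 16-mer random double-stranded DNA library in Tris/NaCl/DTT/glycerol buffer for 30 min at room temperature. The pools were then washed, crosslinked, proximity-ligated, amplified by PCR and sequenced on an Illumina NextSeq500.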

The target of another test is T2, GABPA (Homo sapiens, UniProt Q06546 1-454).
T2 sequence: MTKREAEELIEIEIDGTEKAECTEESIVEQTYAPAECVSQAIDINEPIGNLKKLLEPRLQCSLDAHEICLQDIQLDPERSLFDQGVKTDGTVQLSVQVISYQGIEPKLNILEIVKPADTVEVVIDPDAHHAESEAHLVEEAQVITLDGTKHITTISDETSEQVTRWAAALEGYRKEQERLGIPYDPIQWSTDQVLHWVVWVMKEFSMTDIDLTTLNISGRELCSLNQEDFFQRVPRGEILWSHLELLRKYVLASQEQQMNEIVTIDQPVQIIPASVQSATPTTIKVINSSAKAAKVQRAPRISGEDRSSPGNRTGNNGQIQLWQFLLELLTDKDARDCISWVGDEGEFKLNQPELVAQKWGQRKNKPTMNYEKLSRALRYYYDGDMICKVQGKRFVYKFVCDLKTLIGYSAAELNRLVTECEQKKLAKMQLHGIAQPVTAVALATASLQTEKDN
The procedure, abridged:
as §1

A further test concerns the target T3, ERG (Homo sapiens, UniProt P11308 1-479).
T3 sequence: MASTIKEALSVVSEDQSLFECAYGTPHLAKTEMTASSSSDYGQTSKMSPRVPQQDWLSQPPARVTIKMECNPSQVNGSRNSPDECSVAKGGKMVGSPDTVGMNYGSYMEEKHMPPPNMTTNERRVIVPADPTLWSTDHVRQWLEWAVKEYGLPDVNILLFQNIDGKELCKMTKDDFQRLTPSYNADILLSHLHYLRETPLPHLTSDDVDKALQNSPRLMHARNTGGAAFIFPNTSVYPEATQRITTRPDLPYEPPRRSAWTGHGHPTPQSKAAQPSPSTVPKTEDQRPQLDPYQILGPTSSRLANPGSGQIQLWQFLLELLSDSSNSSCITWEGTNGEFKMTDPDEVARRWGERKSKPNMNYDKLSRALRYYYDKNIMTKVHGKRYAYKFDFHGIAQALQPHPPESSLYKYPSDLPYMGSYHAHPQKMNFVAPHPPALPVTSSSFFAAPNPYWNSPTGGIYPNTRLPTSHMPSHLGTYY
An outline of the steps:
as §1

The next test has as its target ELF1 (Homo sapiens, UniProt P32519 1-619). An outline of the steps: as §1
The target of a further test is T4, EHF (Homo sapiens, UniProt Q9NZC4 1-300).
T4 sequence: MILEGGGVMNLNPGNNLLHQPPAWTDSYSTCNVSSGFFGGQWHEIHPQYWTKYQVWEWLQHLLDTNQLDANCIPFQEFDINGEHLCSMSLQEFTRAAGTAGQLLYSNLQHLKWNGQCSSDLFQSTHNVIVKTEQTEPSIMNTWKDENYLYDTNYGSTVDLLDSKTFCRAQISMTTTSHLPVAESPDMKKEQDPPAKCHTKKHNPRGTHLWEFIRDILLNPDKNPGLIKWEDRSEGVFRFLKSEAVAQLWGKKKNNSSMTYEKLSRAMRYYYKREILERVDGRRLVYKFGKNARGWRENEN
The procedure, abridged: as §1

The target in a further test is SPI1 (Homo sapiens, UniProt P17947 1-270). An outline of the steps: as §1
The target in the next test is T5, ELK3 (Homo sapiens, UniProt P41970 1-407).
T5 sequence: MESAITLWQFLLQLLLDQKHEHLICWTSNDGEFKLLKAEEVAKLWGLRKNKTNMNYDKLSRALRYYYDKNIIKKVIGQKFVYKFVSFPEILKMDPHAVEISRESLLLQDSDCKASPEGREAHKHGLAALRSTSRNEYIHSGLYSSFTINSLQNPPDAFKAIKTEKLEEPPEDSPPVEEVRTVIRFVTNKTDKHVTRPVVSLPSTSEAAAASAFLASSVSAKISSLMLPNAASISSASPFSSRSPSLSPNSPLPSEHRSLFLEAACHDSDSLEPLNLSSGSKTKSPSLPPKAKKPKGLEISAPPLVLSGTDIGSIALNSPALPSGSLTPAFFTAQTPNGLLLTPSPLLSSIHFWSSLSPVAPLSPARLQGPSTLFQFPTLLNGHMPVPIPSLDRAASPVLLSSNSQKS
The procedure, abridged: as §1

Another test concerns the target T6, FEV (Homo sapiens, UniProt Q99581 1-238).
T6 sequence: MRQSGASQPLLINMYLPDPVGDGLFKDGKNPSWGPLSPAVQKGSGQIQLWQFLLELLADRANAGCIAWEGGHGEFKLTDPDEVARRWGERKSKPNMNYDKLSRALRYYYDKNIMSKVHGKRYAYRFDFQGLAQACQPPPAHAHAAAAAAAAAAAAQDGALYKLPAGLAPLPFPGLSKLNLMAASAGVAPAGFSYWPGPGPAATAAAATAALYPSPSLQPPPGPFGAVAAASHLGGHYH
An outline of the steps:
as §1

For another test, the target named is ELF4 (Homo sapiens, UniProt Q99607 1-663). The procedure, abridged:
as §1

The next test concerns the target T7, ELK4 (Homo sapiens, UniProt P28324-2 1-405).
T7 sequence: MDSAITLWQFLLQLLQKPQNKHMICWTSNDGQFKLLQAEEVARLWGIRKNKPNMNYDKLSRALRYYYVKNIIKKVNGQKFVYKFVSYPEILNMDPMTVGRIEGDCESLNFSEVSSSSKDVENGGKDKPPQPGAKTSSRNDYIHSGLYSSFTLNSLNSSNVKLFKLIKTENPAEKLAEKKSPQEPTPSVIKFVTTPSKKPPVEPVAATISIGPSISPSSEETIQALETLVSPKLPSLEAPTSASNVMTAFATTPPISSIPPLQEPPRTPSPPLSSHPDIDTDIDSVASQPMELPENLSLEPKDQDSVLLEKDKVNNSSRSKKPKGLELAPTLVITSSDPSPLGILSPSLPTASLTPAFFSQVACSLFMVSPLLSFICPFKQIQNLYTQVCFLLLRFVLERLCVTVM
The procedure, abridged:
as §1

The target in a further test is ETV1 (Homo sapiens, UniProt P50549 1-477). The procedure, abridged:
as §1

In another test the target is T8, ERF (Homo sapiens, UniProt P50548 1-548).
T8 sequence: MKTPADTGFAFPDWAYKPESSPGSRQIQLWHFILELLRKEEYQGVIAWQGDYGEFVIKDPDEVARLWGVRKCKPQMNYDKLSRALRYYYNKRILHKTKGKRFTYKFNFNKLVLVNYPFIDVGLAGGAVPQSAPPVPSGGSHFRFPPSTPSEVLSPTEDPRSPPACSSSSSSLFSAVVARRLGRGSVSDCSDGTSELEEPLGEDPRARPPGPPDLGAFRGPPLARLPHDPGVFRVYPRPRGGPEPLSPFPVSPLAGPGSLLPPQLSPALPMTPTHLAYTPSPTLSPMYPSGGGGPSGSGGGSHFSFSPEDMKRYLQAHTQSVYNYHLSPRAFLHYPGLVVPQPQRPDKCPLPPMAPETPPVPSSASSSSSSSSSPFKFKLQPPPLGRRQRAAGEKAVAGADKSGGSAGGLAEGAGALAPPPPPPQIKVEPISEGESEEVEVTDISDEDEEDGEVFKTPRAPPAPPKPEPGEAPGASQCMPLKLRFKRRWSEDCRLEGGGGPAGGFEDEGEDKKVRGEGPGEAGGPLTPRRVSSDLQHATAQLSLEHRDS
The procedure, abridged: as §1

Another test concerns the target T9, ETS2 (Homo sapiens, UniProt P15036 1-469).
T9 sequence: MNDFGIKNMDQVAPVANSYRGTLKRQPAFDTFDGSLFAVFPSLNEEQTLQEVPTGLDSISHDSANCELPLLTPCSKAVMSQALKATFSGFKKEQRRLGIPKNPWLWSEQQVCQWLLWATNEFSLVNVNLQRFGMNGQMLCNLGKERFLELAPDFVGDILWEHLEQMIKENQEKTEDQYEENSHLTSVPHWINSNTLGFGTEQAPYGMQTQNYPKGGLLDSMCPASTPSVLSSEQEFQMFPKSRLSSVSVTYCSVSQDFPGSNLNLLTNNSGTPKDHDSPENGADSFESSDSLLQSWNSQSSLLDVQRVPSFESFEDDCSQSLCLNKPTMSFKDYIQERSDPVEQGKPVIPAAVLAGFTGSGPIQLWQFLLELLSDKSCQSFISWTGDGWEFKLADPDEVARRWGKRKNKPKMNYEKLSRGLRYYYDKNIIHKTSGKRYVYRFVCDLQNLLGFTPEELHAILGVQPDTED
An outline of the steps:
as §1

The next test addresses T10, ETV3 (Homo sapiens, UniProt P41162-2 1-143).
T10 sequence: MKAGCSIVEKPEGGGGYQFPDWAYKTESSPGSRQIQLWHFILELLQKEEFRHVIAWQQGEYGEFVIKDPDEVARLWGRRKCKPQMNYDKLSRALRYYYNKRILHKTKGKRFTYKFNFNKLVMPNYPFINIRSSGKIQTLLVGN
The procedure, abridged: as §1

Sequence of ELF4 (Q99607 whole entry): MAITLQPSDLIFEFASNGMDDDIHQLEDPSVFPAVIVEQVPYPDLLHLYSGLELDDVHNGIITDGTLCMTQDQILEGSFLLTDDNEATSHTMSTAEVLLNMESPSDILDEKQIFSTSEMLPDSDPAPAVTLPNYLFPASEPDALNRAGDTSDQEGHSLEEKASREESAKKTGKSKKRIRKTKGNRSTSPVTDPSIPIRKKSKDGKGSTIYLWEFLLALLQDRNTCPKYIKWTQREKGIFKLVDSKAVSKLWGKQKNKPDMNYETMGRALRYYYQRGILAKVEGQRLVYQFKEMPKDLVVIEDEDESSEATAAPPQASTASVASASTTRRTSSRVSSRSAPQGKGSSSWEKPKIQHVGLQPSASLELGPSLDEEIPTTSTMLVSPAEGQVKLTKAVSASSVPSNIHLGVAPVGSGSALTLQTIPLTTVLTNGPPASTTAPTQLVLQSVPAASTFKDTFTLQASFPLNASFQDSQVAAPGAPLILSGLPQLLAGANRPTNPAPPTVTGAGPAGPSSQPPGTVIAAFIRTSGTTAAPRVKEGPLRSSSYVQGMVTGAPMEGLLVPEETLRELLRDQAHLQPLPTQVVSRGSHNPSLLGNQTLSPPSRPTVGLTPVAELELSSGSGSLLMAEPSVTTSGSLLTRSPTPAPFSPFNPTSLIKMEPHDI
Sequence of ELF1 (P32519 whole entry): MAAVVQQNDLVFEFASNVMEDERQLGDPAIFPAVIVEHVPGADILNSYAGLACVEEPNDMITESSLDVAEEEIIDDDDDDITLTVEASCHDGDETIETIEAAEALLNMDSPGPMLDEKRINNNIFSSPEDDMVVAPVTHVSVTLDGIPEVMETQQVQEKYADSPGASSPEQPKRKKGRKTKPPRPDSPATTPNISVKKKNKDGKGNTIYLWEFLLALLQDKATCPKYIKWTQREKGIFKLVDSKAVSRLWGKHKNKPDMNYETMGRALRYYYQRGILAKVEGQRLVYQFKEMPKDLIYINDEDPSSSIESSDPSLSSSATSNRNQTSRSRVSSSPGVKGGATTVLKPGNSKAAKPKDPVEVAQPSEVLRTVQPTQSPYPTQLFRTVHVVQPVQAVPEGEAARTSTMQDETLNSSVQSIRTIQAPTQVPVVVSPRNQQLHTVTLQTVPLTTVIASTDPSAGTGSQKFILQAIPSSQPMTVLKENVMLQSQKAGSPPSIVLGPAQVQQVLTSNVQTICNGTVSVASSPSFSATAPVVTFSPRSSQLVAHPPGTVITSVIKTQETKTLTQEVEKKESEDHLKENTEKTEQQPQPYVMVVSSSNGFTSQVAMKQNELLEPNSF
Sequence of ETV1 (P50549 whole entry): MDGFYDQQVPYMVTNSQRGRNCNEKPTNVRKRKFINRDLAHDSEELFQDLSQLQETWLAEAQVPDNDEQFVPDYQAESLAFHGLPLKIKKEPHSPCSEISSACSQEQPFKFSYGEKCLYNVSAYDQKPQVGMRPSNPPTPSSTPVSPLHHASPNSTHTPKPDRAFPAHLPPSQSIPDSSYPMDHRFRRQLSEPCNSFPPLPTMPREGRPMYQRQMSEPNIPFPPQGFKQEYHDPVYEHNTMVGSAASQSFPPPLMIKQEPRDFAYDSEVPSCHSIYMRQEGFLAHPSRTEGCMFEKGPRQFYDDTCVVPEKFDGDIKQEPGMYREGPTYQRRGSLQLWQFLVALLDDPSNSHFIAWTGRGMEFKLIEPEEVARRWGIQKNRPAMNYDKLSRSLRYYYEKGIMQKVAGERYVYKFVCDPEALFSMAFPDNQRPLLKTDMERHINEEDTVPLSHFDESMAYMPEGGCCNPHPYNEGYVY

Consider CACCGC, for which the binding signal in the test with ELK1 was 1.01 fold enrichment (6-mer frequency, TF over GST control); with GABPA, 1.06 fold enrichment (6-mer frequency, TF over GST control); in the test with ERG, 1.02 fold enrichment (6-mer frequency, TF over GST control); with ELF1, 1.04 fold enrichment (6-mer frequency, TF over GST control); with EHF, 1.08 fold enrichment (6-mer frequency, TF over GST control); in the test with SPI1, 1.01 fold enrichment (6-mer frequency, TF over GST control). Further, the binding signal was 1.06 fold enrichment (6-mer frequency, TF over GST control) with ELK3; 1.04 fold enrichment (6-mer frequency, TF over GST control) with FEV; 1.06 fold enrichment (6-mer frequency, TF over GST control) with ELF4; 1 fold enrichment (6-mer frequency, TF over GST control) in the test with ELK4; 1 fold enrichment (6-mer frequency, TF over GST control) in the test with ETV1; 1.07 fold enrichment (6-mer frequency, TF over GST control) with ERF. Also, the binding signal is 1.05 fold enrichment (6-mer frequency, TF over GST control) with ETS2 and 1.04 fold enrichment (6-mer frequency, TF over GST control) with ETV3.
As to GCCAAC, the binding signal with ELF1 was 1.01 fold enrichment (6-mer frequency, TF over GST control); with ELF4, 1.04 fold enrichment (6-mer frequency, TF over GST control); with ERF, 1.03 fold enrichment (6-mer frequency, TF over GST control).
